Our source for the outcome and AC50 values is PubChem BioAssay (EPA / NIEHS).

The source made the active and inactive calls. Rule for the calls: active = hit-call score of the fitted dose curve at least 0.9, where 1 is the maximum; inactive = score below 0.9.

A short description of experiment [1]: ATG_E_Box_CIS: Attagene CIS-FACTORIAL HepG2 Assay for human Enhancer Box (E-box) (AID 2282936). As to conditions: HepG2 E-box cis-reporter transcription, actives raise or lower the signal. A digest of the protocol: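 Measured 24 h post-dosing in HepG2 cells transfected with multiple cis-regulated reporter units, signal being reporter mRNA induction detected by fluorescent RT-PCR with capillary electrophoresis; gain or loss fitted against DMSO.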

A short description of experiment [2]: ATG_M_61_CIS: Attagene CIS-FACTORIAL HepG2 Assay for M61 Transcription Factor (Internal Marker) (AID 2282937). Conditions: HepG2 Attagene CIS-FACTORIAL M61 internal marker reporter; actives raise or lower the signal. In short, it runs like this: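 HepG2 cells transiently transfected with multiplexed cis-promoter reporter units reporting endogenous transcription factor activity, measured 24 h after dosing. Reporter mRNA quantified by RT-PCR and capillary electrophoresis; bidirectional fit against DMSO baseline.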

Experiment [3] in a line: ATG_EGR_CIS: Attagene CIS-FACTORIAL HepG2 Assay for human Early Growth Response 1 (EGR1) (AID 2282938). As to conditions: HepG2 Attagene CIS-FACTORIAL EGR reporter mRNA; actives raise or lower the signal. A digest of the protocol: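 HepG2 cells transiently transfected with cis-element-driven multiplexed reporter units, dosed for 24 h. EGR1-element reporter mRNA quantified by RT-PCR, 6-FAM labelling, HpaI digestion and capillary electrophoresis; bidirectional fit versus DMSO.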

Experiment [4] in a line: ATG_M_19_CIS: Attagene CIS-FACTORIAL HepG2 Assay for M19 Transcription Factor (Internal Marker) (AID 2282939). As to conditions: HepG2 Attagene CIS-FACTORIAL M19 internal marker reporter; actives raise or lower the signal. A digest of the protocol:
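Readout: fluorescent reporter-transcript fragments by capillary electrophoresis after RT-PCR. Human HepG2 liver cells carried transfected MRTU constructs reporting endogenous transcription-factor activity; exposure 24 h. Gain or loss of signal fitted relative to DMSO.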

Experiment [5] in a line: ATG_ERE_CIS: Attagene CIS-FACTORIAL HepG2 Assay for Estrogen Response Element (ERE) (AID 2282940). As to conditions: HepG2 ERE cis-reporter, Attagene RNA transcript; actives raise or lower the signal. In short, it runs like this:
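Readout: reporter mRNA induction by RT-PCR, FAM-labelled primer extension, HpaI digestion and capillary electrophoresis, 24 h after dosing transfected HepG2 cells. Endogenous transcription factors act on cis-element-regulated reporters. Gain or loss fitted against DMSO.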

The nature of experiment [6]: ATG_Ets_CIS: Attagene CIS-FACTORIAL HepG2 Assay for human Erythroblast Transformation Specific (ETS) (AID 2282941). As to conditions: HepG2 ETS cis-reporter transcription, actives raise or lower the signal. In short, it runs like this:
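RT-PCR/capillary electrophoresis fluorescence read-out of reporter mRNA; HepG2 transient multi-reporter transfection; 24 h compound exposure; gain or loss of signal fitted bidirectionally relative to DMSO.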

For experiment [7], the target named is Hepatocyte nuclear factor 3-beta (Homo sapiens) (UniProt Q9Y261). The experiment can be described thus: ATG_FoxA2_CIS: Attagene CIS-FACTORIAL HepG2 Assay for human Forkhead box A2 (FOXA2) (AID 2282942). As to conditions: HepG2 cis-reporter transcription factor activity, 24 h; actives raise or lower the signal. In short, it runs like this: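 HepG2 transiently transfected with a multiplexed cis-promoter reporter library read endogenous FOXA2 activity. After 24 h compound exposure, reporter mRNA was quantified by RT-PCR, HpaI digestion and capillary electrophoresis. Bidirectional fit against DMSO.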
Chain of Hepatocyte nuclear factor 3-beta (Homo sapiens) (Q9Y261 whole entry, looked up): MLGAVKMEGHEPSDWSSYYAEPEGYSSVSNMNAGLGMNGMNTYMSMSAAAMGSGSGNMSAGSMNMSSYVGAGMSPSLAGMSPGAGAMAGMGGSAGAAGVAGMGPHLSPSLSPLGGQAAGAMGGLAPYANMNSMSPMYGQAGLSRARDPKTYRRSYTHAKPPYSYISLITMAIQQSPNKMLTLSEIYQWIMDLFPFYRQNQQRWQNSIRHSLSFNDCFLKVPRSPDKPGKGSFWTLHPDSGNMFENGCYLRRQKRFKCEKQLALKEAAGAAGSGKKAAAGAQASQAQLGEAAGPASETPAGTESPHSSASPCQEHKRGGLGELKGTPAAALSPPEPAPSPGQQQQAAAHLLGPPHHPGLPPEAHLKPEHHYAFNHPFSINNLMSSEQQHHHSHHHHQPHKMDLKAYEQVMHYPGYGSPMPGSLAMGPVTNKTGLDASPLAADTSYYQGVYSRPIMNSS

The nature of experiment [8]: ATG_FoxO_CIS: Attagene CIS-FACTORIAL HepG2 Assay for human Forkhead box O (FoxO) (AID 2282943). As to conditions: HepG2 Attagene cis-reporter, FoxO element, mRNA; actives raise or lower the signal. In short, it runs like this: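 HepG2 cells transiently transfected with cis-promoter-driven multiple reporter transcription units; 24 h after chemical dosing, reporter mRNA quantified by RT-PCR, fluorescent primer extension, HpaI digestion and capillary electrophoresis. Bidirectional fitting versus DMSO baseline.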

Experiment [9] is described as follows: ATG_GATA_CIS: Attagene CIS-FACTORIAL HepG2 Assay for human GATA Binding Protein (AID 2282944). As to conditions: HepG2 GATA cis-element reporter, Attagene multiplex mRNA; actives raise or lower the signal. A digest of the protocol:
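Read-out: fluorescent reporter mRNA fragments resolved by capillary electrophoresis after RT-PCR. Human liver HepG2 cells carried transiently transfected cis-regulated reporter constructs; chemicals incubated 24 h; gain or loss of signal fitted relative to DMSO.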

Experiment [10] can be described thus: ATG_GLI_CIS: Attagene CIS-FACTORIAL HepG2 Assay for human Zinc Finger Protein GLI1 (AID 2282945). As to conditions: HepG2, Attagene cis-factorial reporter mRNA, GLI element; actives raise or lower the signal. In short, it runs like this: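 HepG2 cells transiently transfected with cis-promoter multiplexed reporter units report endogenous transcription factor activity. After 24 h chemical exposure, reporter mRNA was quantified by RT-PCR, 6-FAM labelling, HpaI digestion and capillary electrophoresis, with bidirectional fitting against DMSO.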

Experiment [11] deals with Bile acid receptor (Homo sapiens) (UniProt Q96RI1). The experiment in a line: ATG_IR1_CIS: Attagene CIS-FACTORIAL HepG2 Assay for human Nuclear Receptor Subfamily 1 Group H Member 4 (NR1H4), IR1 submotif (AID 2282946). Conditions: IR1 reporter transcription, actives raise or lower the signal. A digest of the protocol:
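Readout: reporter transcript levels by RT-PCR with fluorescent capillary electrophoresis, from HepG2 cells transiently transfected with multiplexed cis-regulated reporters and dosed 24 h. Gain- or loss-of-signal fitted versus DMSO negative control.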

A short description of experiment [12]: ATG_ISRE_CIS: Attagene CIS-FACTORIAL HepG2 Assay for human Interferon Regulatory Factor 1 (IRF1) binding to an Interferon-Stimulated Response Element (ISRE) (AID 2282948). As to conditions: HepG2 ISRE cis-reporter (Attagene), mRNA transcription readout; actives raise or lower the signal. A digest of the protocol: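 Read-out: fluorescent RT-PCR products resolved by capillary electrophoresis, reporting endogenous transcription factor activity via ISRE-driven reporter mRNA in transfected HepG2 cells dosed for 24 h; gain or loss fitted relative to DMSO.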

The nature of experiment [13]: ATG_M_32_CIS: Attagene CIS-FACTORIAL HepG2 Assay for M32 Transcription Factor (Internal Marker) (AID 2282949).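 Note: background control marker of the multiplexed CIS panel rather than a real target.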 As to conditions: HepG2 Attagene cis-factorial M32 reporter, mRNA; actives raise or lower the signal. In short, it runs like this: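 Using DMSO as baseline, bidirectional curve fits were applied to reporter mRNA signals. These came from transiently transfected HepG2 cells exposed for 24 h, with RNA analysed by RT-PCR, FAM primer extension, HpaI digestion and CE.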

Experiment [14] is described as follows: ATG_M_06_CIS: Attagene CIS-FACTORIAL HepG2 Assay for M06 Transcription Factor (Internal Marker) (AID 2282950). As to conditions: HepG2 Attagene CIS-FACTORIAL M06 internal marker reporter; actives raise or lower the signal. A digest of the protocol:
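Terse: HepG2, transient MRTU transfection (FuGene 6), 24 h dosing; total RNA, oligo(dT) RT, PCR, FAM label, HpaI cut, capillary electrophoresis; bidirectional fit vs DMSO baseline; background-control endpoint.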

Experiment [15] concerns the target Hepatocyte nuclear factor 6 (Homo sapiens) (UniProt Q9UBC0). The experiment in a line: ATG_HNF6_CIS: Attagene CIS-FACTORIAL HepG2 Assay for human Hepatocyte Nuclear Factor 6 (HNF6) (AID 2282952). Conditions: HepG2 Attagene cis-factorial HNF6 reporter transcription; actives raise or lower the signal. In short, it runs like this:
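Twenty-four-hour chemical treatment of reporter-transfected HepG2 cells precedes RNA isolation, DNase-treated reverse transcription and PCR of reporter sequences. Labelled fragments are sized by capillary electrophoresis and fitted bidirectionally versus DMSO.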

In experiment [16] the target is Heat shock factor protein 1 (Homo sapiens) (UniProt Q00613). The experiment can be described thus: ATG_HSE_CIS: Attagene CIS-FACTORIAL HepG2 Assay for human Heat Shock Transcription Factor 1 (HSE) (AID 2282953). Conditions: HepG2 HSE cis-reporter, Attagene RNA transcription; actives raise or lower the signal. A digest of the protocol: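 Read-out: fluorescence of reporter-specific RT-PCR fragments separated by capillary electrophoresis. HepG2 carrying transfected cis-element reporter units; 24 h dosing; activity fitted in both directions relative to DMSO baseline.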
Chain of Heat shock factor protein 1 (Homo sapiens) (Q00613 whole entry, looked up, the tested form may be a part): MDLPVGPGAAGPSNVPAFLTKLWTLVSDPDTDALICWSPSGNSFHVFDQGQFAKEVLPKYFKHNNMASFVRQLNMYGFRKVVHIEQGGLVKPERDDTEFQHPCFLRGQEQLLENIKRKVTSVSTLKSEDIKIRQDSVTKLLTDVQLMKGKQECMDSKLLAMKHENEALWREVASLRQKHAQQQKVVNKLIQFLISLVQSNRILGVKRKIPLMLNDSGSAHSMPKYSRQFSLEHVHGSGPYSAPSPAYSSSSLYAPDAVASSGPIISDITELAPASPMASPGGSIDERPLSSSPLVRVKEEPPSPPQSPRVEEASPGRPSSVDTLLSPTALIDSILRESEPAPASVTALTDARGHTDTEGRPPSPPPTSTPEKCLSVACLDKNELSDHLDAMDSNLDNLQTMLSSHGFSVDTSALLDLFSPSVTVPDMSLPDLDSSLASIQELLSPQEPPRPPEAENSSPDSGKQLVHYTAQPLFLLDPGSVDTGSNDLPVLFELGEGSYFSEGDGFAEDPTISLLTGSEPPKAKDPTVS

Experiment [17] in a line: ATG_MRE_CIS: Attagene CIS-FACTORIAL HepG2 Assay for human Metal Responsive Element (MRE) (AID 2282954). As to conditions: HepG2 MRE cis-reporter transcription, Attagene multiplex; actives raise or lower the signal. A digest of the protocol:
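Readout: capillary electrophoresis of 6-FAM-labelled, HpaI-digested RT-PCR reporter products. System: HepG2 cells carrying transient multiplexed cis reporters, dosed 24 h. Analysis: bidirectional fit, DMSO baseline.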

Experiment [18] in a line: ATG_PBREM_CIS: Attagene CIS-FACTORIAL HepG2 Assay for human Phenobarbital-responsive Enhancer Module (PBREM) (AID 2282955). As to conditions: HepG2 PBREM cis-reporter, Attagene multiplexed transcription; actives raise or lower the signal. In short, it runs like this: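 HepG2 cells transiently transfected with multiple cis-regulated reporter units measure endogenous transcription factor activity; 24 h compound exposure. Reporter mRNA quantified by RT-PCR, fluorescent labelling, HpaI digestion and capillary electrophoresis; bidirectional fit versus DMSO.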

A short description of experiment [19]: ATG_GRE_CIS: Attagene CIS-FACTORIAL HepG2 Assay for human Glucocorticoid Response Elements (GRE) (AID 2282947). As to conditions: HepG2 GRE cis-reporter, Attagene multiplex mRNA; actives raise or lower the signal. In short, it runs like this:
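HepG2, transient cis-reporter transfection, 24 h. Reporter mRNA: RT-PCR then CE, fluorescence. Fit both directions vs DMSO.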

Experiment [20] has as its target Hypoxia-inducible factor 1-alpha (Homo sapiens) (UniProt Q16665). The experiment can be described thus: ATG_HIF1a_CIS: Attagene CIS-FACTORIAL HepG2 Assay for human Hypoxia Inducible Factor 1 (HIF1A) (AID 2282951). Conditions: HepG2 Attagene cis-factorial HIF1a reporter transcription; actives raise or lower the signal. A digest of the protocol:
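HepG2 cells transiently transfected with multiple cis-regulated reporter transcription units measure endogenous transcription factor activity. After 24 h exposure, reporter mRNA is quantified by RT-PCR with 6-FAM labelling, HpaI digestion and capillary electrophoresis. Bidirectional fitting against DMSO.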

Chain of Hepatocyte nuclear factor 6 (Homo sapiens) (Q9UBC0 whole entry, looked up, the tested form may be a part): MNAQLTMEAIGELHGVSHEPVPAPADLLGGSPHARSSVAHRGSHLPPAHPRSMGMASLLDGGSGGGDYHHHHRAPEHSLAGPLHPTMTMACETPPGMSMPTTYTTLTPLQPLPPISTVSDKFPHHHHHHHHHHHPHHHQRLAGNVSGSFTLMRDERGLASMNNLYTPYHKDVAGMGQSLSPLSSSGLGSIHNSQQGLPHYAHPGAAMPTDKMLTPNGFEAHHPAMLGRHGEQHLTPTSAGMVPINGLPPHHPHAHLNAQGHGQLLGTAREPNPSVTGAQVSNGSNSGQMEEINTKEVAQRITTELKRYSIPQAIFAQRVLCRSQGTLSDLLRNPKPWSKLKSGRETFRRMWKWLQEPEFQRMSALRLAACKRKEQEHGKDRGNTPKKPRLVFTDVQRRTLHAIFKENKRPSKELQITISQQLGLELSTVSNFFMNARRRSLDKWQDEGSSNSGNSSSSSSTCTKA
Chain of Bile acid receptor (Homo sapiens) (Q96RI1 whole entry, looked up): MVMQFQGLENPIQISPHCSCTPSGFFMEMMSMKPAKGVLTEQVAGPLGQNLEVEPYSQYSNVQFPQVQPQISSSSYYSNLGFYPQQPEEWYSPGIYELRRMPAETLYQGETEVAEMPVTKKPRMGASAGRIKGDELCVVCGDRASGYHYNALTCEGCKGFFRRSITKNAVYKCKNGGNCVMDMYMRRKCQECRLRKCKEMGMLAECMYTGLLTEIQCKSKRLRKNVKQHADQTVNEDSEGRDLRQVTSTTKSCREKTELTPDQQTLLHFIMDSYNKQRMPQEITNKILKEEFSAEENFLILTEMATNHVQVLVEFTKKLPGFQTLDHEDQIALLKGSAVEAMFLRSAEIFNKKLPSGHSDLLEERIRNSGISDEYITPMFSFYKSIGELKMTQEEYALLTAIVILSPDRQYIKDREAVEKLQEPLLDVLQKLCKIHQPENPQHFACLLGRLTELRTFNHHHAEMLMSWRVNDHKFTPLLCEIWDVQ
Chain of Hypoxia-inducible factor 1-alpha (Homo sapiens) (Q16665 whole entry, looked up): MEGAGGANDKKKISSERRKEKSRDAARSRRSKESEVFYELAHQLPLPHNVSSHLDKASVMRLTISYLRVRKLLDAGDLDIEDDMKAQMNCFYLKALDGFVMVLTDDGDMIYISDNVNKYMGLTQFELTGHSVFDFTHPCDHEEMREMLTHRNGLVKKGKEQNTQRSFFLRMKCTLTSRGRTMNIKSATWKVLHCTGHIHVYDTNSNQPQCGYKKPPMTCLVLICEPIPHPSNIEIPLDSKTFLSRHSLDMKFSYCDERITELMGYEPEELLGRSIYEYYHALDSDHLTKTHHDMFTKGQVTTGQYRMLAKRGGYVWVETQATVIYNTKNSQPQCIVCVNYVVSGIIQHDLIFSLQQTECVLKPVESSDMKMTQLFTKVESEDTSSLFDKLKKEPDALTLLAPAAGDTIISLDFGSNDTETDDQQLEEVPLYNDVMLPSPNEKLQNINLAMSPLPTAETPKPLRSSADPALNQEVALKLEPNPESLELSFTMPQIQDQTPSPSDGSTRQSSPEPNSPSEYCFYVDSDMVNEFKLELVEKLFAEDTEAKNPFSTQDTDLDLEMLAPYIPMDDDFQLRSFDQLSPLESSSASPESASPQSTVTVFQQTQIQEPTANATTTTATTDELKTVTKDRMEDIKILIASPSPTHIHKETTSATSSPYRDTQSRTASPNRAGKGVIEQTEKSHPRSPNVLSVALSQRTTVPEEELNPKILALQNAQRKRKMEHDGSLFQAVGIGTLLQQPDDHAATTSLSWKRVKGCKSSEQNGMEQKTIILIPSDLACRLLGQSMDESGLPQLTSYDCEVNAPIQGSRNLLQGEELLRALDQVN

Regarding `CCc1nc(N)nc(N)c1-c1ccc(Cl)cc1`, the result in [1], in [2], in experiment [4], in [5], in experiment [6] and in [7] was inactive. Besides, the compound was classed as inactive in [8], in experiment [9], in [10], in [11], in experiment [14] and in experiment [16]. Also, in experiment [18], the result was inactive. Further, the AC50 was 32.8 µM (active) in experiment [3]; 100 µM (active) in experiment [12]; 174 µM (active) in experiment [13]; 100 µM (active) in experiment [15]; 100 µM (active) in experiment [17].

Consider `O=C(N[C@@H](c1ccccc1)[C@@H]1CCCCN1)c1cccc(C(F)(F)F)c1Cl`, for which the outcome in experiment [1], in experiment [2], in experiment [4], in [5], in experiment [7] and in experiment [8] was inactive. Moreover, the compound was classed as inactive in experiment [9], in [11], in [19], in experiment [12], in experiment [13] and in [14]. For the same compound, the result in [18] was inactive. Besides, the AC50 in [3] was 25.7 µM (active); in experiment [6], 33 µM (active); in experiment [20] it was 16.6 µM (active); in experiment [15], 62.1 µM (active); in experiment [16], 52.4 µM (active); in experiment [17], 38 µM (active).

Consider `O=C(O)c1[nH]n(-c2ccc(S(=O)(=O)O)cc2)c(=O)c1N=Nc1ccc(S(=O)(=O)O)cc1`, for which the outcome in experiment [1], in [2], in [3], in experiment [4], in experiment [5] and in experiment [6] was inactive. For the same compound, the compound was called inactive in [7], in experiment [8], in experiment [9], in [10], in [11] and in [12]. In addition, the call in [13], in [14], in [20], in experiment [15], in experiment [16] and in experiment [17] was inactive. Besides, in experiment [18], the result was inactive.

The term AC50 denotes the concentration giving half of the maximal activity seen.
